Shown are actives, neighbours in structure and some others; about 8.1% of the full set was active somewhere.
PD-1 reverse act: activators reversing PD-1 mediated T-cell inhibition; 29,000 tested, under 10 active; activation, % (test concentration not listed); primary human CD4 T cells, PD-L1 beads, CellTiter-Glo 96 h; call rule not given here;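 note: 0% = median vehicle wells and 100% = positive control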
NOMO-1 viab: STK33 inhibitor candidate reducing NOMO-1 cell viability; NOMO-1 AML viability, CellTiter-Glo luminescence, 72 h; inhibition, % (test concentration not listed); actives 7.5% (n = 37,000); AID 2330; in the data active = inhibition above about 80%
MITF inhib: blocks MITF activity | actives 0.28% (n = 37,000) | TRPM1 promoter luciferase, luminescence, 24 h | inhibition, % (no concentration beside the values); in the data active = inhibition above about 85%;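 note: human melanocyte line stably carrying TRPM1 promoter luciferase reporter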
Hedgehog inh: blocks Sonic Hedgehog signaling | Shh-LIGHT2 Gli-luciferase reporter, 30 h | inhibition, % (no concentration beside the values) | actives 2.1% (n = 22,000) | AID 2313;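 active = mean inhibition across valid replicates above about 65%, limit read from the data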;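 note: pathway switched on by Shh-conditioned medium diluted 1 in 25 in low serum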
Starred values were filed as active, the others as inactive.

How did O=C(NCCCn1ccnc1)c1cc(-c2ccccn2)nc2ccc(Br)cc12 do in these assays?
NOMO-1 viab: 41; MITF inhib: 13

What do the screens show for `Oc1ccccc1CNCc1ccccn1`?
PD-1 reverse act: -3; NOMO-1 viab: 115*; MITF inhib: -4

Results for CC(Oc1ccc(Cl)cc1Cl)C(=O)NC(=S)Nc1cccc(NC(=O)c2cccs2)c1 (centres undefined) ?
PD-1 reverse act: 1; NOMO-1 viab: 3; MITF inhib: -16

How did C[C@H](CO)N1C[C@H](C)[C@@H](CN(C)Cc2ccc(Oc3ccccc3)cc2)Oc2c(NC(=O)C3CCCCC3)cccc2C1=O do in these assays?
PD-1 reverse act: -3; NOMO-1 viab: 88*; MITF inhib: 48; Hedgehog inh: 47

How did C[C@H](CO)N1C[C@H](C)[C@H](CN(C)Cc2ccc(Cl)c(Cl)c2)Oc2ccc(NC(=O)c3ccncc3)cc2C1=O do in these assays?
PD-1 reverse act: -2; NOMO-1 viab: 22; MITF inhib: 15; Hedgehog inh: 86*

What do the screens show for `COc1ccc(CN(C)C[C@H]2Oc3ccc(NC(=O)Nc4ccc(C(F)(F)F)cc4)cc3C(=O)N([C@@H](C)CO)C[C@@H]2C)cc1`?
PD-1 reverse act: -3; NOMO-1 viab: 113*; MITF inhib: -5; Hedgehog inh: 0

Results for C[C@H]1CN([C@@H](C)CO)C(=O)Cc2cc(NC(=O)Nc3ccc(C(F)(F)F)cc3)ccc2O[C@@H]1CN(C)CC1CC1 ?
PD-1 reverse act: 2; NOMO-1 viab: 11; MITF inhib: -11; Hedgehog inh: 24

Results for COC(=O)c1ccccc1NC(=O)c1c(NC(=O)CN2CCCCCC2)sc2c1CCC2 ?
PD-1 reverse act: 1; NOMO-1 viab: 33; MITF inhib: -4

What do the screens show for `COc1ccc(S(=O)(=O)N(C)CC(=O)Nc2cccc([N+](=O)[O-])c2)cc1Cl`?
NOMO-1 viab: 0; MITF inhib: -6

What do the screens show for `CC1(C)CC(=O)c2c([nH]c(-c3ccccc3)c2-c2ccccc2)C1`?
PD-1 reverse act: -8; NOMO-1 viab: 92*; MITF inhib: 3; Hedgehog inh: -28

Results for Nc1nonc1-c1nc2ccccc2n1CC(=O)Nc1cccc(Cl)c1Cl ?
NOMO-1 viab: 119*; MITF inhib: 32

Results for C[C@@H]1CN([C@H](C)CO)C(=O)Cc2cc(NC(=O)CCCCCC(=O)Nc3ccccc3N)ccc2O[C@H]1CN(C)Cc1ccc(C(F)(F)F)cc1 ?
PD-1 reverse act: 1; NOMO-1 viab: 114*; MITF inhib: 12

What do the screens show for `Cc1csc2sc(COC(=O)Nc3ccccc3)c(C)c12`?
PD-1 reverse act: 0; NOMO-1 viab: 120*; MITF inhib: 13; Hedgehog inh: inconclusive

Results for O=C(COc1ccc(I)cc1)Nc1cc(C(=O)O)cc(C(=O)O)c1 ?
PD-1 reverse act: 1; NOMO-1 viab: -9; MITF inhib: -11

How did C[C@@H]1CN([C@H](C)CO)C(=O)Cc2cc(NC(=O)Nc3cccc4ccccc34)ccc2O[C@H]1CN(C)Cc1ccc(C(=O)O)cc1 do in these assays?
PD-1 reverse act: 2; NOMO-1 viab: 1; MITF inhib: 2; Hedgehog inh: 7

Results for C[C@H]1CN([C@@H](C)CO)C(=O)c2cc(NC(=O)Nc3ccccc3)ccc2O[C@H]1CN(C)Cc1ccc(Cl)c(Cl)c1 ?
PD-1 reverse act: -2; NOMO-1 viab: 100*; MITF inhib: 28; Hedgehog inh: 21

How did C[C@H]1CN([C@@H](C)CO)C(=O)c2cccc(NC(=O)Nc3ccc(C(F)(F)F)cc3)c2O[C@@H]1CN(C)CC1CCCCC1 do in these assays?
NOMO-1 viab: 82*; MITF inhib: 29; Hedgehog inh: 18

What do the screens show for `C[C@H]1CN([C@@H](C)CO)C(=O)c2cccc(NC(=O)Nc3ccc4c(c3)OCO4)c2O[C@H]1CN(C)Cc1ccc(C(F)(F)F)cc1`?
PD-1 reverse act: 0; NOMO-1 viab: 15; MITF inhib: -3; Hedgehog inh: -54

What do the screens show for `C[C@H](CO)N1C[C@H](C)[C@H](CN(C)Cc2ccc(Oc3ccccc3)cc2)Oc2ccc(NC(=O)CCC(F)(F)F)cc2CC1=O`?
PD-1 reverse act: -2; NOMO-1 viab: 40; MITF inhib: -5; Hedgehog inh: -29

What do the screens show for `CN(C)c1cc[n+](C(=O)N2CCOCC2)cc1`?
PD-1 reverse act: 0; NOMO-1 viab: 22; MITF inhib: -2

Results for CC(C)NC(=O)Nc1ccc2c(c1)CC(=O)N([C@@H](C)CO)C[C@H](C)[C@H](CN(C)C(=O)Nc1ccc3c(c1)OCO3)O2 ?
PD-1 reverse act: 1; NOMO-1 viab: -17; MITF inhib: -6; Hedgehog inh: 65*

How did Cc1ccc2nc(-c3cccc(NC(=O)COc4ccccc4)c3C)oc2c1 do in these assays?
PD-1 reverse act: 0; NOMO-1 viab: 62; MITF inhib: 70

Results for O=C(CCN1CCCCC1)Nc1ccc(Cl)cc1 ?
PD-1 reverse act: 0; NOMO-1 viab: -16; MITF inhib: 9; Hedgehog inh: -15

How did Clc1cc2c(c(C[n+]3ccccc3)c1)OCOC2 do in these assays?
PD-1 reverse act: 2; NOMO-1 viab: -5; MITF inhib: 11; Hedgehog inh: -26
